Laboratory results from publication PMC5540273 (PLoS ONE, 2017).

Legend:
Conditions in all cases: concentration: 1 μM, replicates: in singlicate; n = 1
EPHA1 = test system: EPHA1
EPHA2 = test system: EPHA2
EPHA3 = test system: EPHA3
EPHA4 = test system: EPHA4
EPHA5 = test system: EPHA5
EPHA6 = test system: EPHA6
EPHA7 = test system: EPHA7
EPHA8 = test system: EPHA8
EPHB1 = test system: EPHB1
EPHB2 = test system: EPHB2
EPHB3 = test system: EPHB3
EPHB4 = test system: EPHB4
EPHB6 = test system: EPHB6
ERBB2 = test system: ERBB2
ERBB3 = test system: ERBB3
ERBB4 = test system: ERBB4
ERK1 = test system: T1, ERK1
T1 construct: gene MAPK3

ERK2 = test system: T2, ERK2
T2 construct: gene MAPK1

ERK3 = test system: T3, ERK3
T3 construct: gene MAPK6

ERK4 = test system: T4, ERK4
T4 construct: gene MAPK4
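Further: KINOMEscan kinase panel screen.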

SMILES | %Inh (EPHA1) [%] | %Inh (EPHA2) [%] | %Inh (EPHA3) [%] | %Inh (EPHA4) [%] | %Inh (EPHA5) [%] | %Inh (EPHA6) [%] | %Inh (EPHA7) [%] | %Inh (EPHA8) [%] | %Inh (EPHB1) [%] | %Inh (EPHB2) [%] | %Inh (EPHB3) [%] | %Inh (EPHB4) [%] | %Inh (EPHB6) [%] | %Inh (ERBB2) [%] | %Inh (ERBB3) [%] | %Inh (ERBB4) [%] | %Inh (ERK1) [%] | %Inh (ERK2) [%] | %Inh (ERK3) [%] | %Inh (ERK4) [%]
Fc1cccc(CSc2nnc(-c3ccc4c(c3)CCO4)o2)c1 | 0 | 0 | 13 | 0 | 7 | 0 | 10 | 11 | 9 | 23 | 0 | 0 | 14 | 59 | 8 | 0 | 5 | 30 | 21 | 0
Nc1nc(-c2ccccc2F)c(-c2ccnc3ccccc23)s1 [GW560459] | 0 | 0 | 0 | 0 | 0 | 0 | 0 | 0 | 34 | 0 | 0 | 1 | 0 | 71 | 0 | 36 | 10 | 0 | 0 | 0
COc1ccc(-c2coc3ccc(-c4nnc(SCc5cccc(C#N)c5)o4)cc23)cc1 | 7 | 3 | 2 | 25 | 21 | 26 | 0 | 0 | 0 | 5 | 6 | 0 | 0 | 14 | 0 | 0 | 0 | 26 | 0 | 0
CCC(=O)c1c(-c2ccccc2)c2cc(Cl)ccc2c(=O)n1Cc1cc(S(C)(=O)=O)n(CC(F)F)n1 | 2 | 0 | 7 | 2 | 0 | 2 | 0 | 0 | 0 | 0 | 1 | 0 | 0 | 0 | 0 | 0 | 7 | 11 | 0 | 0
CCC(=O)c1c(-c2ccccc2)c2cc(Cl)ccc2c(=O)n1Cc1cc(C(=O)NC2CC2)n(C)n1 | 4 | 3 | 8 | 26 | 0 | 38 | 11 | 4 | 7 | 4 | 20 | 23 | 25 | 9 | 4 | 0 | 0 | 10 | 0 | 5
CCS(=O)c1ccc(-c2coc3ccc(-c4nnc(C)o4)cc23)cc1 (stereo not shown) | 5 | 13 | 4 | 0 | 4 | 12 | 0 | 0 | 0 | 0 | 0 | 9 | 3 | 8 | 3 | 9 | 0 | 13 | 0 | 0
Cl.c1ccc(Cn2cnc3cc(Nc4ncnc5ccccc45)ccc32)cc1 [GW272142] | 4 | 0 | 0 | 12 | 0 | 10 | 0 | 10 | 0 | 0 | 12 | 13 | 80 | 38 | 0 | 33 | 0 | 0 | 19 | 0
COc1cc2ncn(-c3cc(OCc4ccc(S(C)(=O)=O)cc4)c(C(N)=O)s3)c2cc1OC [GW869979] | 0 | 0 | 7 | 0 | 0 | 0 | 22 | 17 | 9 | 9 | 0 | 0 | 38 | 0 | 11 | 0 | 10 | 2 | 6 | 0
O=C(Nc1n[nH]c2nc(-c3ccccc3)c(Br)cc12)C1CC1 [SB-708998] | 23 | 27 | 0 | 11 | 3 | 9 | 0 | 15 | 23 | 9 | 5 | 13 | 23 | 11 | 3 | 0 | 5 | 0 | 2 | 0
COc1cc2ncn(-c3cc(OCc4ccncc4)c(C(N)=O)s3)c2cc1OC [GSK336313] | 21 | 0 | 12 | 0 | 0 | 0 | 4 | 0 | 7 | 0 | 0 | 10 | 22 | 0 | 0 | 22 | 0 | 0 | 28 | 46
OCCCNc1nccc(-c2c(-c3cccc(C(F)(F)F)c3)nn3cc(C(F)(F)F)ccc23)n1 [GW630813] | 5 | 0 | 5 | 0 | 0 | 0 | 0 | 0 | 0 | 0 | 0 | 10 | 0 | 19 | 12 | 40 | 0 | 0 | 0 | 0
